Only a selection was taken, and hits are over-represented in it overall.
CtBP-E1A inh – blocks the CtBP interaction with E1A; actives 0.49% (n = 340,000); AlphaScreen GST-E1A/His-CtBP binding, 1536-well; active compounds read low; activity change, % (concentration not given with the values); AID 651724; in the data active = activity change below about -65%; inconclusive = mostly about -30% to -63%
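Homogeneous bead-based format: GST-tagged E1A captured on glutathione donor beads, His-tagged CtBP on nickel acceptor beads; compounds precede bead addition by 2 h at 37 °C.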
Eya2 inh – Eya2 (human) phosphatase inhibition; O00167; recombinant Eya2, OMFP fluorescence dephosphorylation (OMFP is methylfluorescein phosphate); Potency, µM (highest dose often 76.9 µM), for the others: at the top dose activity, negative = inhibition, hits mostly inhibitors; actives 0.006% (n = 330,000); also: potency is read from the fitted curve at half-maximal effect
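Eya2 protein (added as 0.2 uM solution) was preincubated with compound for 10 min at ambient temperature in 50 mM HEPES pH 7.5, 50 mM NaCl, 5 uM MgCl2, 0.05% BSA, 1 mM DTT. OMFP (added at 50 uM) then reacted 10 min; fluorescence read at 485/525 nm.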
Anesthetic bind – binds horse apoferritin like a general anesthetic. P02791. Potency, µM (top dose mostly 77.5 µM), inactives show top-dose activity change, negative = displacement, most hits filed as inhibitors. actives 0.074% (n = 350,000). apoferritin/1-aminoanthracene competitive binding, fluorescence; also: potency is read from the fitted curve at half-maximal effect; nearly all actives have a fitted effect of over 20% in size
Target sequence (P02791 2-175 limits assumed): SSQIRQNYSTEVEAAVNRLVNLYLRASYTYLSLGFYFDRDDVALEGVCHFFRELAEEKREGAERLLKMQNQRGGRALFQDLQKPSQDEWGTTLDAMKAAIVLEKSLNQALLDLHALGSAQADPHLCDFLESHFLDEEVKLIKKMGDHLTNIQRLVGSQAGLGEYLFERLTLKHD
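Probe: 1-aminoanthracene (50% saturated, PBS). Protein: horse-spleen apoferritin, 10 uM. Incubation: 10 min, room temperature. Detection: 380 nm excitation, 535 nm emission. Analysis: normalized response, four-parameter Hill.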
JMJD2E inh – inhibitors of human JMJD2E histone demethylase. JMJD2E catalytic domain, FDH-coupled NADH fluorescence (FDH is formaldehyde dehydrogenase). actives 1.6% (n = 230,000). Potency, µM (top dose mostly 57.1 µM), for the others: at the highest dose activity change, negative = inhibition, actives largely listed as inhibitors; active = well fitted inhibition curve with a large enough effect, not every such curve was filed as active; inconclusive = small, poorly fitted or top-dose-only effect, or another doubt; inactive = no such curve, though single readings can be large or run the other way;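 also: potency is read from the fitted curve at half-maximal effect; 0% = wells with enzyme and -100% = buffer wells without enzyme; nearly all actives have a fitted effect of over 50% in size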
GALK inhibitor – galactokinase (human) inhibition; P51570; Purified GALK, Kinase-Glo residual ATP luminescence; Potency, µM (top dose mostly 57.5 µM), inactives show top-dose activity change, negative = inhibition, most hits filed as inhibitors; actives 0.007% (n = 270,000); AID 1868; also: potency is read from the fitted curve at half-maximal effect
Target sequence (P51570 whole entry, looked up): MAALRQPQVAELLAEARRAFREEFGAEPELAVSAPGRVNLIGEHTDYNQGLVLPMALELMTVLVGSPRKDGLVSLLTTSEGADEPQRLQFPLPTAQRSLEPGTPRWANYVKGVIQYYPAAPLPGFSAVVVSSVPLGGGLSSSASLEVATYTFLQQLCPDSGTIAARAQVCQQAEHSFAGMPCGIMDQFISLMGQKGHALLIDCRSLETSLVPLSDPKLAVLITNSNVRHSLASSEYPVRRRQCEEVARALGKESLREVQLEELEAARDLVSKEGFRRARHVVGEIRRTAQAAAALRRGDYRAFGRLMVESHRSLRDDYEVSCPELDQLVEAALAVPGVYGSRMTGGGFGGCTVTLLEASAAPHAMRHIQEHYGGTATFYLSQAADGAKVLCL
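5 nM enzyme, 35 uM ATP, 100 uM galactose, 20 mM HEPES pH8.0, 5 mM MgCl2; 1 h RT; residual ATP by Kinase-Glo Plus luminescence, qHTS format.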
Six1-Eya2 blk – Six1/Eya2 interaction inhibition | activity change, % (no concentration beside the values) | AID 651725 | actives 0.56% (n = 360,000) | AlphaScreen GST-Six1/His-Eya2 binding, biochemical; active compounds read low | Q15475+O00167; in the data active = activity change below about -65%; inconclusive = mostly about -30% to -63%
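Homogeneous AlphaScreen proximity assay pairing GST-Six1 with His-tagged Eya2 (added as 5X mix: 250 nM and 500 nM) in 50 mM Tris pH 8.0, 300 mM NaCl, 1 mM TCEP. Glutathione donor and nickel acceptor beads; 1 h, 37 °C, dark.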
* marks the source's active call; other numbers are inactive results; i = inactive; ? = inconclusive; · = no result shown; [ ] = remark or other dose. Unless noted, calls follow the shape of the dose curve; as a rule, active = well fitted curve in the direction sought with a large enough effect; inconclusive = small, poorly fitted or top-dose-only effect, or another doubt; inactive = no such curve, though single readings can be large; an effect the other way counts as inactive or inconclusive. Unless noted, % is scaled to controls: 0 for no effect and ±100 for the full control effect.

SMILES	CtBP-E1A inh	Eya2 inh	Anesthetic bind	JMJD2E inh	GALK inhibitor	Six1-Eya2 blk
CC(=O)OC[C@@H]1O[C@H](CCO/N=C(\C)CCN2CCc3nc(-c4ccccc4)c(-c4ccccc4)cc3C2)C=C[C@@H]1OC(C)=O	·	·	2%[15.3 µM]	·	·	·
O=C(O)c1cc2cc(Cl)cc(Cl)c2oc1=O	-74*	3%	-1%	-20%	0%	?
COc1ccccc1NC(=O)C1=C(C)Nc2nc(SCc3ccccc3)nn2C1c1cccnc1 (stereo not given)	·	·	-3%	·	·	·
Cc1ccc(Cl)cc1-n1ncc2c(N3CCN(Cc4ccccc4)CC3)ncnc21	·	·	-2%	·	·	·
CCC(C(=O)NC1CCCC1)n1c(-c2cc3ccccc3[nH]2)nc2ccccc21 (stereo not given)	0	·	·	·	·	-3
CCOC(=O)c1oc2ccccc2c1NC(=O)COc1cccc(OC)c1	4	14%	-6%	5µM*	2%	2
COc1ccc(C(=O)Nc2nc3ccc(S(C)(=O)=O)cc3s2)cc1	-2	3%	-12%	?	-2%	-1
Cc1nnc2sc(SCC(=O)Nc3cccc(Cl)c3)nn2c1=O	-93*	-10%	-2%	11%	-2%	?
CCOC(=O)c1ccc(N=c2ssnc2Cl)cc1	-3	14%	-15%	?	-1%	0
COc1cccc(/C=C/C2=CC3(C)CC2(C)C(c2cccc(OC)c2)CC3=O)c1 (stereo not given)	·	·	6%[15.3 µM]	·	·	·
Cc1cc(C(=O)N/N=C/c2cc(Br)cc([N+](=O)[O-])c2O)c2ccccc2n1	-94*	-3%	-13%	6.3µM*	·	-87*
COc1ccc(CCNc2nc(=S)[nH]c3cc(OC)c(OC)cc23)cc1OC	·	0%	-5%	3%	0%	-88*
CC(C)(C)CC(=O)Nc1ccc(Nc2ccccc2)cc1	-3	-37%	8.9µM*	2%	0%	-5
CN(C(=O)Cn1c(=O)n(CCC(=O)NCc2ccc3c(c2)OCO3)c(=O)c2sccc21)c1ccccc1	·	·	-12%	·	·	·
Cc1cc(N/N=C/c2c(O)ccc3ccccc23)nc(-c2ccccc2O)n1	-5	-2%	3%	14µM*	1%	-2
Cc1ccc(N2C(=O)CS(=O)(=O)C23C(=O)N(Cc2ccccc2F)c2ccccc23)cc1Cl (stereo not given)	·	·	0%	·	·	·
Cc1sc2nc(-c3ccccn3)[nH]c(=O)c2c1-c1ccccc1	-83*	-3%	-12%	-6%	1%	?
FC(F)(F)c1cnc(C(c2ccccn2)c2ncn[nH]2)c(Cl)c1 (stereo not given)	?	-2%	-2%	25µM*	6%	-89*
CCC(=O)OCC(=O)C1(OC(=O)CC)C(C)CC2C3CCC4=CC(=O)C=CC4(C)C3(Cl)C(O)CC21C (stereo not given)	·	·	?	-2%	·	·
CCOC(=O)c1c(C)[nH]c(C(=O)N/N=C\c2ccccc2O)c1C	-8	-2%	5%	?	0%	-65*
O=C1c2cc(Br)ccc2O[C@@H](c2ccc3c(c2)OCO3)[C@@H]1O	·	·	·	-10%	·	·
COCc1cc(CN2CCCC2)c(O)c2ncccc12	-94*	-2%	?	3.5µM*	?	-91*
CC(C)(C)C1=Nn2c(nnc2-c2ccco2)SC1	-7	2%[15.4 µM]	-9%	-8%	2%	-3
Cc1oc(C(=O)O)cc1COc1cccc2cccnc12	-71*	21%	-9%	?	-3%	?
CCc1nnc(NC(=O)c2cc(Cl)ccn2)s1	-93*	0%	-6%	·	-1%	-77*
SMILES	CtBP-E1A inh	Eya2 inh	Anesthetic bind	JMJD2E inh	GALK inhibitor	Six1-Eya2 blk
CC1=NN(c2nc(-c3ccc(Cl)cc3)cs2)C(=O)C1	12	-5%	-5%	25µM*	4%	5
Cc1cc(N(C)N)nc(NC(=O)NS(=O)(=O)c2ccccc2Cl)n1	-94*	1%	4%	·	·	-74*
c1ccc(-c2cn3nc4c(nc3n2)CCCC4)cc1	12	13%	i	32µM*	4%	4
O=[N+]([O-])c1cc2c(cc1/C=N/n1c(-c3ccccc3)n[nH]c1=S)OCO2	?	16%	-20%	-1%	0%	-3
COc1cccc(C(=O)Nc2nc3nc(C)c(C)c(=O)n3[nH]2)c1	·	·	-16%	·	·	·
O=S1(=O)Nc2c(ccc3cccnc23)-c2ccccc21	-89*	9%	-9%	?	-2%	-91*
COc1c(O)cc2c(=O)oc3c(OC)c(O)cc4c(=O)oc1c2c34	·	·	·	7.1µM*	·	·
CCOC(=O)c1nnn(-c2ccc([N+](=O)[O-])cc2[N+](=O)[O-])c1C	-66*	-4%	-8%	-3%	1%	-6
O=C1c2ccccc2C(=O)c2c(O)c(O)cc(O)c21	?	1%	5%	22µM*	·	-11
CCOc1ccc(N(C)C(=O)C2CCN(S(=O)(=O)c3ccc4c(c3)CCCN4C(C)=O)CC2)cc1	·	·	-3%	·	·	·
CC(C)[C@@H]1NC(=O)[C@H](CCCCN)NC(=O)[C@@H](Cc2c[nH]c3ccccc23)NC(=O)[C@H](Cc2ccc(O)cc2)NC(=O)[C@@H](NC(=O)[C@H](N)Cc2ccccc2)CSSC[C@@H](C(=O)N[C@@H](Cc2c[nH]c3ccccc23)C(N)=O)NC1=O	·	·	-7%	·	·	·
O=C(Nc1ccccc1C(=O)O)c1ccc(NC(=O)C2CC2)cc1	?	-5%	-9%	·	-1%	-81*
Cc1cc(/C=N/NC(=O)C(=O)NCc2ccccn2)c(C)n1-c1cccc(Br)c1	-12	-15%	?	-13%	-2%	-14
COCCNC(=S)N/N=C(\C)c1ccccc1O	?	3%	-12%	-20%	-1%	-69*
COc1ccc(/C=N/NC(=O)C2C(=O)NCC2c2ccccc2)c(OC)c1 (stereo not given)	5	-5%	-13%	-4%	·	4
CCn1c(C)c(C)c2cc(C(=O)NCc3ccc(OC)cc3OC)ccc21	·	·	1%	·	·	·
CCC1=C2CC[C@H]3C(=O)N(CC(=O)OC)C(=O)[C@H]3[C@H]2[C@@]2(C)C(=NCCc3c[nH]c4ccccc34)OC(=O)N2C1=O	·	·	-7%	-16%	·	·
COc1cccc(-c2nc(SCC(=O)NC3CCCC3)c(-c3ccc(F)cc3)[nH]2)c1	·	·	8%	·	·	·
CCCC(=O)NC(c1cccs1)c1cc(Cl)c2cccnc2c1O (stereo not given)	-71*	-2%	-5%	?	-1%	?
CCC(=O)NC(c1cccs1)c1cc([N+](=O)[O-])c2cccnc2c1OC (stereo not given)	·	-28%	·	·	·	·
CCS(=O)(=O)c1ccc(N=Nc2ccc(O)c3ncccc23)c(OC)c1	-93*	-23%	-14%	14µM*	1%	-83*
COc1ccc(N2CCN(C(=O)Cn3cnc4sc(C)c(S(=O)(=O)N5CCCCC5)c4c3=O)CC2)cc1	·	·	-10%	·	·	·
CC(C)OC(=O)[C@H]1O[C@H](CCCCOCc2ccccc2)[C@@H](C)[C@H]2O[C@H]21	·	·	·	12%	·	·
Nc1ccc2cc3[nH]c4cc(N)ccc4c3nc2c1	5	·	·	·	·	?

Compound activity (PubChem)
